The text below walks through data of PubChem BioAssay (Tox21).

Records with an inconclusive call do not appear. The source holds several records for some structures; these can differ, active in one and inactive in another. The source made the active and inactive calls. Unless noted, the call rests on the fitted dose curve.

Assay [1] in a line: qHTS assay to identify small molecule agonists of the vitamin D receptor (VDR) signaling pathway - cell viability counter screen (AID 743224; active means well fitted curve in the direction sought with a large enough effect in the repeat runs; an effect the other way counts as inactive or inconclusive; further: nearly all actives have a fitted effect of over 50% in size; further: potency means the concentration at half of the fitted maximal effect; on activity change, negative = cytotoxicity: series mostly up to about 63 µM; on the % scale 0 is the no-effect control and ±100 the full control effect). The essentials:
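CellTiter-Glo viability readout on VDR-bla cells, measured after 16 h of compound treatment at 37C in the same wells.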
A general note: Quantitative high-throughput screening tests each substance at several concentrations.

A short description of assay [2]: qHTS assay to identify small molecule antagonists of the vitamin D receptor (VDR) signaling pathway - cell viability counter screen (AID 743225; active means well fitted curve in the direction sought with a large enough effect in the repeat runs; an effect the other way counts as inactive or inconclusive; further: on the % scale 0 is the no-effect control and ±100 the full control effect; nearly all actives have a fitted effect of over 50% in size). The essentials: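 Parallel cytotoxicity test: VDR-UAS-bla HEK 293T, 3 nM (final) 1-alpha,25-dihydroxyvitamin D3 with test compound, 16 h, 37C. Endpoint is CellTiter-Glo luminescence in the same wells.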
Assay [3] can be described thus: qHTS assay to identify small molecule agonists of the NFkB signaling pathway - cell viability counter screen (AID 1159515). Further: series mostly up to about 61 µM; on the % scale 0 is the no-effect control and ±100 the full control effect; nearly all actives have a fitted effect of over 55% in size. The method in brief:
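Tox21 library compounds were tested for cytotoxicity against NFkB-bla ME-180 cells during a 5 hr exposure at 37 C. CellTiter-Glo luminescence served as the viability read-out.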

The nature of assay [4]: qHTS assay to identify small molecule agonists of the endoplasmic reticulum stress response signaling pathway (AID 1159516; active means well fitted activation curve with a large enough effect in the signal ratio in the repeat runs, not every such curve was filed as active; the % refers to the signal ratio; further: potency means the concentration at half of the fitted maximal effect; on activation: on the % scale 0 is the no-effect control and ±100 the full control effect). The essentials: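 Fluorescence at 460 and 530 nm (405 nm excitation) reports beta-lactamase from an ER stress response element in HeLa cells treated 5 hr at 37 C.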
Assay [5] is described as follows: qHTS assay to identify small molecule agonists of the endoplasmic reticulum stress response signaling pathway - cell viability counter screen (AID 1159517). Further: series mostly up to about 61 µM; on the % scale 0 is the no-effect control and ±100 the full control effect; nearly all actives have a fitted effect of over 50% in size. The method in brief: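 In parallel with the ESRE reporter read, cytotoxicity was scored by CellTiter-Glo luminescence (30 min, room temperature) on HeLa ESRE-bla cells dosed for 5 hr.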
Assay [6] in a line: qHTS assay to identify small molecule antagonists of the retinoid-related orphan receptor gamma (ROR-gamma) signaling pathway - cell viability counter screen (AID 1159520; active means well fitted curve in the direction sought with a large enough effect in the repeat runs; an effect the other way counts as inactive or inconclusive; further: on the % scale 0 is the no-effect control and ±100 the full control effect; nearly all actives have a fitted effect of over 50% in size). The essentials: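 Tet-on ROR gamma CHO cells were given compounds for 2 hr, then doxycycline hyclate at 1 uM final, and incubated 16 hr at 37 C. Viability was measured as ATP content by CellTiter-Glo luminescence.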

The target in assay [7] is Nuclear receptor ROR-gamma (Homo sapiens) (UniProt P51449). Nature of the assay: qHTS assay to identify small molecule antagonists of the retinoid-related orphan receptor gamma (ROR-gamma) signaling pathway (AID 1159521; active means well fitted curve in the direction sought with a large enough effect in the repeat runs; an effect the other way counts as inactive or inconclusive). The essentials: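 Decreased RORE-driven luciferase luminescence indicates antagonism. Tet-on RORγ CHO cells received compound, then 1 uM final doxycycline 2 h later; signal read after 16 h incubation.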

A short description of assay [8]: qHTS assay to identify small molecule agonists of the AP-1 signaling pathway - cell viability counter screen (AID 1159525). Further: nearly all actives have a fitted effect of over 55% in size. The essentials:
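Same-well cytotoxicity counter screen of the Tox21 10K library in ME-180 cells. The readout is ATP-dependent luminescence after 5 h compound treatment. Data are normalised to DMSO and tetra n-octyl ammonium bromide controls.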

The nature of assay [9]: qHTS assay to identify small molecule agonists of the AP-1 signaling pathway (AID 1159526). Further: potency means the concentration at half of the fitted maximal effect. On activation: on the % scale 0 is the no-effect control and ±100 the full control effect.
Assay [10] has as its target Retinoic acid receptor RXR-alpha (Homo sapiens) (UniProt P19793). Nature of the assay: qHTS assay to identify small molecule agonists of the RXR signaling pathway (AID 1159527). Further: nearly all actives have a fitted effect of over 35% in size. Further: potency means the concentration at half of the fitted maximal effect. On activation: on the % scale 0 is the no-effect control and ±100 the full control effect. The essentials:
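16 hr incubation of compound-treated RXR-alpha-UAS-bla HEK 293T cells (2% charcoal-stripped FBS, 37 C) preceded a 2 hr room-temperature LiveBLAzer FRET substrate step and blue/green fluorescence measurement.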

Chain of Retinoic acid receptor RXR-alpha (Homo sapiens) (P19793 whole entry, looked up): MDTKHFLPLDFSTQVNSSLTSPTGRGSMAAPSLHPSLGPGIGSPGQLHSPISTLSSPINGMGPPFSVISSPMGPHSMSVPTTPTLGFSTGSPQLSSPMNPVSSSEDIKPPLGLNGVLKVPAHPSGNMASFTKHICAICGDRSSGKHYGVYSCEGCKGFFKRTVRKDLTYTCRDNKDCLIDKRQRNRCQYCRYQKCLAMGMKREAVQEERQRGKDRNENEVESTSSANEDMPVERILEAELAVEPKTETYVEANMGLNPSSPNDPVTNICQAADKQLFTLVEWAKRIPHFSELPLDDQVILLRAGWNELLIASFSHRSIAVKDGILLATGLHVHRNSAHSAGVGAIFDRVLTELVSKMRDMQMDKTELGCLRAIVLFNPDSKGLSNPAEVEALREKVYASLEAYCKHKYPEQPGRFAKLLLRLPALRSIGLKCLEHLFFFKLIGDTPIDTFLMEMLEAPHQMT

On to `C=CC(=O)NC(C)(C)CC(C)=O`, for which the Potency entry in assay [1], in assay [2], in [3], in [4], in [5] and in assay [6] was “inactive” each time. Moreover, the Potency result in assay [7], in [8], in [9] and in assay [10] was “inactive” in each case.
As to `COC(=O)C1(O)c2ccccc2-c2ccccc21`, the Potency entry in [2], in assay [3], in [4], in assay [5], in assay [6] and in assay [7] was “inactive” throughout. For the same compound, the Potency result in assay [8], in assay [9] and in assay [10] was “inactive” throughout.
Regarding `CCCCOC(=O)CCC(=O)OCCCC`, the Potency entry in assay [2], in [3], in [4], in assay [5], in assay [6] and in [8] was “inactive” each time. The Potency result in assay [9] and in assay [10] was “inactive” each time.
For `C=CCOC(=O)C(C)(C)OC(=O)c1cc(-n2c(=O)cc(C(F)(F)F)n(C)c2=O)ccc1Cl`, the Potency entry in [2], in [3], in assay [4], in assay [5], in [6] and in assay [8] was “inactive” each time. The Potency entry in [9] and in assay [10] was “inactive” each time.
Regarding `OC[P+](CO)(CO)CO`, the Potency in [1] is 55.6 µM (active) and inactive; in assay [4] it was 1.57 µM (active). Moreover, the Potency result in [2], in [3], in assay [5], in assay [6], in assay [8] and in assay [9] was “inactive” each time. Besides, the Potency result in assay [10] was “inactive”.
As for `CC(C)C1(C)N=C(c2ncccc2C(=O)O)NC1=O` (configuration not stated), the Potency result in [1], in assay [2], in [3], in [4], in [5] and in [7] was “inactive” throughout. Also, the Potency entry in assay [8] and in assay [9] was “inactive” in each case. Besides, the Potency in assay [10] was 43.5 µM (active).
For the compound `CCOP(=S)(S)OCC`, the Potency result in assay [2], in assay [3], in assay [4], in [5], in assay [6] and in [8] was “inactive” each time. Further, in assay [9], the Potency result is “inactive”.
With `C[N+](C)(C)CCOC(=O)C(O)(c1ccccc1)c1ccccc1`, the Potency result in assay [1], in assay [2], in assay [3], in assay [4], in [5] and in assay [6] was “inactive” throughout. Moreover, the Potency result in assay [8], in assay [9] and in assay [10] was “inactive” throughout.
Regarding `Cc1nc(N(C)C)nc(OC(=O)N(C)C)c1C`, the Potency entry in assay [1], in [2], in assay [3], in assay [4], in assay [5] and in [6] was “inactive” in each case. Also, the Potency entry in assay [8], in assay [9] and in assay [10] was “inactive” throughout.
In the case of `N#CC(C#N)=Cc1ccc(O)c(O)c1`, the Potency result in assay [1], in assay [3], in [4], in assay [5], in assay [6] and in assay [8] was “inactive” each time. Also, the Potency entry in assay [9] and in assay [10] was “inactive” throughout.
For `CCCCCCCCCCCCN=C(N)N`, the viability change, negative = cytotoxic in [2] was -22.1% [at 3.11 µM] (inactive); in assay [8], -1.76% [at 2.72 µM] (inactive). Also, the activity, negative = cytotoxic in assay [3] is -2.48% [at 3.12 µM] (inactive). Also, the activation in assay [4] was 0.217% [at 3.11 µM] (inactive); in assay [9], 1.6% [at 2.72 µM] (inactive); in [10], 1.85% [at 2.71 µM] (inactive). The activity change, negative = cytotoxicity in [5] is 5.11% [at 3.11 µM] (inactive). Besides, in [6], the activity, negative = cytotoxicity is -5.37% [at 3.27 µM] (inactive).
On to `N#CC1(N=NC2(C#N)CCCCC2)CCCCC1`, for which the Potency entry in [1], in [2], in assay [3], in assay [4], in assay [5] and in [7] was “inactive” throughout. Besides, the Potency result in assay [8], in [9] and in assay [10] was “inactive” throughout.
In the case of `C=C(Cl)Cl`, the Potency result in assay [1], in [2], in assay [3], in assay [4], in assay [5] and in [6] was “inactive” in each case. Further, the Potency entry in assay [8], in assay [9] and in assay [10] was “inactive” in each case.
With `CCCC[P+](CC)(CCCC)CCCC` (tested in a mixture with another compound), the Potency entry in assay [1], in assay [2], in assay [3], in [4], in assay [5] and in assay [6] was “inactive” in each case. The Potency entry in assay [8], in assay [9] and in assay [10] was “inactive” each time.
Regarding `CC(Cc1ccccc1)NCc1ccccc1Cl` (configuration not stated), the Potency entry in assay [1], in [3], in assay [4], in assay [5], in assay [7] and in [8] was “inactive” in each case. The Potency entry in [10] is “inactive”. For the same compound, in assay [9], the Potency is 23.9 µM (active).
Turning to `CCCCC#N`, the Potency result in assay [1], in assay [3], in assay [4], in assay [5], in assay [7] and in assay [8] was “inactive” throughout. Moreover, the Potency entry in [9] and in [10] was “inactive” each time.
Consider `COc1cc(CC#N)cc(OC)c1OC`, for which the Potency entry in [1], in assay [2], in [3], in assay [4], in assay [5] and in assay [6] was “inactive” in each case. Besides, the Potency result in [8], in assay [9] and in assay [10] was “inactive” each time.
With `Cc1ccc(N)c(C)c1`, the Potency entry in [1], in [2], in assay [3], in assay [4], in assay [5] and in assay [6] was “inactive” each time. In addition, the Potency entry in assay [8], in assay [9] and in [10] was “inactive” throughout.
As for `C[C@H](N)[C@H](O)c1ccc(O)c(O)c1`, the Potency entry in [1], in [3], in assay [4], in [5], in assay [6] and in assay [8] was “inactive” in each case. Moreover, the Potency entry in assay [9] and in assay [10] was “inactive” each time.
As for `NCCc1cc(O)c(O)cc1O`, the Potency result in assay [3], in assay [5], in assay [7], in assay [8], in assay [9] and in assay [10] was “inactive” in each case. Moreover, the Potency in assay [4] is 4.25 µM (active).
In the case of `O=C(O)COc1cc(Cl)c(Cl)cc1Cl`, the Potency entry in assay [1], in [2], in [3], in assay [4], in assay [5] and in assay [6] was “inactive” each time. Further, the Potency entry in assay [8] and in assay [9] was “inactive” throughout. The Potency in [10] is 24.6 µM (active).
As for `CN1CC[C@]23c4c5ccc(O)c4O[C@H]2[C@@H](O)C=C[C@H]3[C@H]1C5`, the Potency result in [2], in assay [3], in [4], in assay [5], in assay [6] and in [8] was “inactive” each time. The Potency entry in [9] and in [10] was “inactive” throughout.
Consider `CC(=O)NNc1ccccc1`, for which the Potency result in assay [3], in assay [4], in assay [5], in assay [6], in [8] and in assay [9] was “inactive” each time.
In the case of `C=CCSSCC=C`, the Potency entry in [1], in assay [2], in [3], in [4], in assay [5] and in assay [7] was “inactive” in each case. Besides, the Potency entry in assay [8], in assay [9] and in assay [10] was “inactive” in each case.
Consider `N#CC(C#N)=C(C#N)C#N`, for which the Potency result in assay [1], in [3], in assay [4], in [5], in assay [6] and in assay [8] was “inactive” each time. In addition, the Potency entry in [9] and in assay [10] was “inactive” in each case.
For `c1ccc2sc(SNC3CCCCC3)nc2c1`, the Potency entry in assay [1], in assay [2], in assay [3], in [4], in assay [5] and in [6] was “inactive” each time. The Potency result in assay [8] was “inactive”.
As to `CCCSP(=S)(OCC)Oc1ccc(SC)cc1` (configuration not stated), the Potency entry in assay [2], in [3], in [4], in assay [5], in [6] and in [7] was “inactive” in each case. The Potency entry in assay [8] and in assay [9] was “inactive” each time.
Take `COC1=CC(=O)O[C@@H](/C=C/c2ccc3c(c2)OCO3)C1`: the Potency result in assay [1], in assay [2], in assay [3], in assay [4], in assay [5] and in assay [6] was “inactive” each time. In addition, the Potency entry in [7], in assay [8] and in assay [9] was “inactive” in each case.
Consider `O=C(O)C(Cl)(Cl)Br`, for which the Potency result in assay [1], in assay [3], in [4], in [5], in assay [6] and in assay [8] was “inactive” each time. For the same compound, the Potency entry in [9] and in assay [10] was “inactive” in each case.
